# Results filed as inconclusive are left out. A call without a number means that no potency is given here. Activity calls are given as the source filed them. Calls come from the whole dose curve; as a rule, active = well fitted activation curve with a large enough effect; inconclusive = small, poorly fitted or top-dose-only effect; inactive = no such curve, though single readings can be large or run the other way.
# Target: Relaxin receptor 2 (Homo sapiens) (UniProt Q8WXD0)
# Experiment: qHTS Assay for Agonists of the Relaxin Receptor RXFP1: RXFP2 SAR
# Conditions: HEK293 RXFP2 cAMP TR-FRET agonist, 30 min; series mostly up to 78.1 µM
# Text: The relaxin hormone is involved in the variety of biological functions in normal tissues and diseases. The role of relaxin is well-established in female reproduction and parturition, mammary gland and endometrial development, maintenance of myometrial quiescence during pregnancy. Relaxin signaling through its G protein-coupled receptor (GPCR) RXFP1 results in ECM remodeling through regulation of collagen deposition, cell invasiveness, proliferation and overall tissue homeostasis. […] Recombinant human relaxin (rhRlx) is currently being tested in clinical trials as a protective agent in congestive heart failure, in treating severe preeclampsia, and as an anti-fibrotic agent in systemic sclerosis. Upon relaxin binding RXFP1 activation leads to the activation of adenylate cyclase (AC) via Gs. cAMP will activate PKA, which phosphorylates many signaling proteins. Thus, detection of cAMP increase is an easy and reliable indication of relaxin receptor activation. To screen for agonists of the relaxin receptor, a HEK293T cell line stably transfected with RXFP1 was used. RXFP1 activation was assayed by changes in cAMP levels as detected with a time-resolved fluorescence energy transfer (TR-FRET) cAMP detection kit. This assay measures activation of a cell expressing RXFP2, another GPCR targeted by relaxin, to determine the selectivity of compounds for RXFP1. NIH Chemical Genomics Center [NCGC] NIH Molecular Libraries Probe Production Centers Network [MLPCN] MLPCN Grant: R03 MH085705-01A1 Assay Submitter (PI): Alexander Agoulnik
# This is a cell-based assay for cAMP second messenger response to screen for agonists of the RXFP2 receptor. The assay was conducted in the presence of a PDE4 inhibitor (Ro 20174). The cells were lysed and the cAMP levels were measured with a TR-FRET cAMP kit. Presence of cAMP in the cell lysate disrupts binding between the cryptate-labeled anti-cAMP and d2-labeled cAMP pair, leading to a decrease in the TR-FRET signal. Data were normalized to the controls for basal activity (buffer only) and 100% activity (29 nM porcine relaxin). The EC50 values were determined from concentration-response data modeled with the standard Hill equation 1536-well assay protocol for the HEK293 RXFP2 cAMP assay: (1) Add 3 ul HEK293 RXFP2 cell culture. 2000 cells/well in DMEM/F12, 10% FBS, 1x Pen/Strep (dispensed offline with MultiDrop Combi). (2) Incubate 16-24 hr at 37C, 5% CO2. (3) Add 1 ul 400uM Ro20174 in DPBS, 0.05% BSA, 0.005% Tween 20. (3) Add 23 nl compounds in DMSO solution. Final concentration was 0.5 - 58 uM. (4) Incubate 30 min at 37C, 5% CO2. (5) Add 1 ul cAMP-d2 in lysis buffer (HTRF cAMP HiRange kit, CisBio). (6) Add 1 ul anti-cAMP antibody-cryptate in lysis buffer (HTRF cAMP HiRange kit, CisBio). (7) Incubate 30 min at room temperature. (6) Detect the assay plate in a ViewLux plate reader (PerkinElmer) with Ex=320 nm, Em1=615 nm and Em2=665 nm. Keywords: relaxin, RXFP1, RXFP2, G-protein coupled receptor, cAMP, agonist, high throughput screening, MLSMR, MLSCN, NIH Roadmap, qHTS and NCGC
# Relaxin receptor 2 (Homo sapiens), sequence (Q8WXD0 whole entry, looked up): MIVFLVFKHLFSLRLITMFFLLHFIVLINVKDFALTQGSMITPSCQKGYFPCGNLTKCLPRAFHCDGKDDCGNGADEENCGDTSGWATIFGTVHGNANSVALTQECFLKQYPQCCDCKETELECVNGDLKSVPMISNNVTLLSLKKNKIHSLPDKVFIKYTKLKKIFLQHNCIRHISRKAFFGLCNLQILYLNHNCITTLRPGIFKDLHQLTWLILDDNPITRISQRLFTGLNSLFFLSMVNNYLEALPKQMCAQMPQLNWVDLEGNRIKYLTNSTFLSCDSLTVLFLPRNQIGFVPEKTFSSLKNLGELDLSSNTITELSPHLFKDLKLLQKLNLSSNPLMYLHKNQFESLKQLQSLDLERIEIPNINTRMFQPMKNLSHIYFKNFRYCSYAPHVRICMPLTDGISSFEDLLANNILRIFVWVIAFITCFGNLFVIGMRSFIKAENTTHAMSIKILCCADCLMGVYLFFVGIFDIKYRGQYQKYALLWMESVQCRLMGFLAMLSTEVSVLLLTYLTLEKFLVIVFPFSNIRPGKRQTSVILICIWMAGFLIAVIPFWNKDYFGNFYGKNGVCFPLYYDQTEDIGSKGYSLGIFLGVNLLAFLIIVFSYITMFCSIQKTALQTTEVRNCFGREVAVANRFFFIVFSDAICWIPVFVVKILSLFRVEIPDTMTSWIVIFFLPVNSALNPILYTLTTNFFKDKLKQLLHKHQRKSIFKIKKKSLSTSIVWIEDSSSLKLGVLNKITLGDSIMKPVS
row,Structure (SMILES),Potency
1,COc1cccc(NC(=O)c2ccccc2NC(=O)C2CCCCC2)c1,inactive
2,CCOc1ccccc1C(=O)Nc1ccncc1C(=O)Nc1cccc(S(=O)(=O)C(F)(F)F)c1,9.4 µM (active)
3,COc1ccccc1C(=O)N(C)c1ccccc1C(=O)N(C)c1cccc(C(F)(F)F)c1,inactive
4,CCOc1ccccc1C(=O)NCCC(=O)Nc1cccc(S(=O)(=O)C(F)(F)F)c1,inactive
5,CCCCC(=O)Nc1ccccc1C(=O)Nc1cccc(C(F)(F)F)c1,inactive
6,O=C(Cc1ccccc1)Nc1ccccc1C(=O)Nc1cccc(C(F)(F)F)c1,inactive
7,Cc1cccc(NC(=O)c2ccccc2NC(=O)C2CCCCC2)c1,inactive
8,CCCOc1ccccc1C(=O)Nc1ccccc1C(=O)Nc1cccc(S(=O)(=O)C(F)(F)F)c1,inactive
9,O=C(Nc1cccc(-c2ccccc2C(F)(F)F)c1)c1ccccc1NC(=O)C1CCCCC1,inactive
10,CN(C)CCOc1ccccc1C(=O)Nc1ccccc1C(=O)Nc1cccc(C(F)(F)F)c1,inactive
11,CCCCOc1ccccc1C(=O)Nc1ccccc1C(=O)Nc1cccc(S(=O)(=O)C(F)(F)F)c1,inactive
12,O=C(Nc1cccc(C(F)(F)F)c1)c1ccccc1NC(=O)C1CC1,inactive
13,COc1ccccc1C(=O)Nc1ccccc1C(=O)Nc1cccc(S(=O)(=O)C(F)(F)F)c1,inactive
14,O=C(Nc1cccc(-c2ccccc2)c1)c1ccccc1NC(=O)C1CCCCC1,inactive
15,CCOc1ccccc1C(=O)Nc1ccccc1C(=O)Nc1cccc(S(=O)(=O)C(F)(F)F)c1,7.47 µM (active)
16,COc1ccccc1C(=O)N(C)c1ccccc1C(=O)Nc1cccc(C(F)(F)F)c1,inactive
17,O=C(Nc1cccc(Cl)c1)c1ccccc1NC(=O)C1CCCCC1,inactive
18,O=C(Nc1cccc(SC(F)(F)F)c1)c1ccccc1NC(=O)C1CCCCC1,inactive
19,CC(C)Oc1ccccc1C(=O)Nc1ccccc1C(=O)Nc1cccc(C(F)(F)F)c1,inactive
20,COc1ccc(C(=O)Nc2ccccc2C(=O)Nc2cccc(C(F)(F)F)c2)cc1,inactive

row,Structure (SMILES),Potency
1,CCSc1ccccc1C(=O)Nc1ccccc1C(=O)Nc1cccc(S(=O)(=O)C(F)(F)F)c1,inactive
2,O=C(Nc1cccc(F)c1)c1ccccc1NC(=O)C1CCCCC1,inactive
3,COc1ccccc1C(=O)Nc1cccc(C(=O)Nc2cccc(C(F)(F)F)c2)c1,inactive
4,O=C(Nc1ccccc1C(=O)Nc1cccc(C(F)(F)F)c1)c1cccnc1,inactive
5,O=C(Nc1cccc(C(F)(F)F)c1)c1ccccc1NC(=O)C1CCCCCC1,inactive
6,O=C(Nc1cccc(-c2cccc(C(F)(F)F)c2)c1)c1ccccc1NC(=O)C1CCCCC1,inactive
7,O=C(Nc1cccc(C(F)(F)F)c1)c1ccccc1NC(=O)C1CCCC1,inactive
8,O=C(Nc1cccc([N+](=O)[O-])c1)c1ccccc1NC(=O)C1CCCCC1,inactive
9,COc1cccc(OC)c1C(=O)Nc1ccccc1C(=O)Nc1cccc(C(F)(F)F)c1,inactive
10,COc1ccccc1CNc1ccccc1C(=O)Nc1cccc(C(F)(F)F)c1,inactive
11,O=C(Nc1cccc(S(=O)(=O)C(F)(F)F)c1)c1ccccc1NC(=O)c1ccccc1OCC(F)(F)F,inactive
12,O=C(Nc1cccc(S(=O)(=O)C(F)(F)F)c1)c1ccccc1NC(=O)C1CCCCC1,inactive
13,Cc1ccc(NC(=O)c2ccccc2NC(=O)C2CCCCC2)cc1,inactive
14,COc1ccccc1-c1ccccc1C(=O)Nc1cccc(C(F)(F)F)c1,inactive
15,O=C(Nc1cccc(Br)c1)c1ccccc1NC(=O)C1CCCCC1,inactive
16,O=C(Nc1ccccc1)c1ccccc1NC(=O)C1CCCCC1,inactive
17,O=C(Nc1ccccc1C(=O)Nc1cccc(C(F)(F)F)c1)c1ccccc1Cl,inactive
18,CCOc1ccccc1-c1nc2c(C(=O)Nc3cccc(S(=O)(=O)C(F)(F)F)c3)cccc2[nH]1,inactive
19,CSc1cccc(NC(=O)c2ccccc2NC(=O)C2CCCCC2)c1,inactive
20,O=C(NCc1ccco1)c1ccccc1NC(=O)c1ccccc1NC(=O)C1CCCCC1,inactive
